The panel holds about 79,000 compounds, 15% with a hit somewhere; the sample as a whole holds those more often. Active and inactive are the calls of the source. Rule as the data show it: active = growth inhibition above about 70%; inactive = the rest.
How the values were obtained:
[1] = NCI Yeast Anticancer Drug Screen. Data for the rad50 strain (AID 155);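 also: 0% = growth of vehicle-only cultures of the same strain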; conditions: S. cerevisiae rad50 strain growth inhibition, stronger effect = higher value
Summary of the method: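 Yeast carrying a defined DNA repair defect were exposed to test compounds, and growth was compared with vehicle-treated controls to give percent inhibition.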

[2] = NCI Yeast Anticancer Drug Screen. Data for the mec2-1 strain (AID 157); conditions: S. cerevisiae mec2-1 strain, stronger effect = higher value
Summary of the method: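 Readout is yeast growth inhibition, normalised to vehicle-treated controls, in the mec2-1 strain exposed to compound.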

[3] = NCI Yeast Anticancer Drug Screen. Data for the sgs1 mgt1 strain (AID 161);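 also: 0% = growth of cultures given vehicle only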; conditions: S. cerevisiae sgs1 mgt1 strain, stronger effect = higher value
Summary of the method: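 Growth of a repair-deficient yeast mutant was monitored after compound treatment and expressed as inhibition relative to vehicle-treated cultures.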

[4] = NCI Yeast Anticancer Drug Screen. Data for the cln2 rad14 strain (AID 165);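 also: 0% = growth equal to vehicle treated cultures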; conditions: S. cerevisiae cln2 rad14 strain, stronger effect = higher value
Summary of the method: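 Relative to vehicle controls, growth inhibition of compound-treated cln2 rad14 yeast was recorded.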

[5] = NCI Yeast Anticancer Drug Screen. Data for the bub3 strain (AID 167); conditions: S. cerevisiae bub3 mutant strain, stronger effect = higher value
Summary of the method: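 Compounds were applied to a genetically altered yeast strain carrying a cell-cycle control defect. Growth inhibition was scored against vehicle-treated controls.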

[6] = NCI Yeast Anticancer Drug Screen. Data for the mlh1 rad18 strain (AID 175); conditions: S. cerevisiae mlh1 rad18 strain growth inhibition, stronger effect = higher value
Summary of the method: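 Test agents were incubated with a yeast strain of defined genotype (DNA damage repair defect). Inhibition of growth was derived by comparison with vehicle-exposed cultures.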

[7] = at 5.0 µM (retest, dose inferred, filed as 0.5)
[8] = at 50.0 µM (retest, dose inferred, filed as 5.0)

Measured: growth inhibition

N#CC(C(=O)C(=O)Nc1cccc(C(F)(F)F)c1)c1ccccc1 (stereo not given)
active: [1]; [8] 90% | [2]; [8] 76% | [3]; [8] 75% | [4]; [8] 90% | [5]; [8] 94% | [6]; [8] 83%
inactive: [1]; [7] -23% | [1]; at 50.0 µM -23.1% | [2]; [7] -12% | [2]; at 50.0 µM 10.2% | [3]; [7] -19% | [3]; at 50.0 µM 16.6% | [4]; [7] -9% | [4]; at 50.0 µM -20.7% | [5]; [7] -10% | [5]; at 50.0 µM 6.55% | [6]; [7] 34% | [6]; at 50.0 µM 12.7%

Cc1cc(O)ccc1C1(c2ccc(F)cc2)OC(=O)c2ccccc21 (stereo not given)
active: [1]; [8] 99% | [1]; at 50.0 µM 90.1% | [2]; [8] 99% | [2]; at 50.0 µM 91.8% | [3]; [8] 99% | [3]; at 50.0 µM 88.2% | [4]; [8] 97% | [4]; at 50.0 µM 91.5% | [5]; [8] 98% | [5]; at 50.0 µM 90.3% | [6]; [8] 99% | [6]; at 50.0 µM 89.6%
inactive: [1]; [7] 31% | [2]; [7] 32% | [3]; [7] 37% | [4]; [7] 31% | [5]; [7] 29% | [6]; [7] 45%

CC(CC(C)[C@H]1CCC2[C@H]3C(CC(=O)[C@@]21C)[C@@]1(C)CCC(O)C[C@H]1C[C@@H]3O)C(=O)O (stereo not given in full)
inactive: [1]; [7] -1% | [2]; [7] 1% | [3]; [7] -1% | [4]; [7] -4% | [5]; [7] -4% | [6]; [7] 10%
active: [1]; [8] 99% | [1]; at 50.0 µM 98.3% | [2]; [8] 99% | [2]; at 50.0 µM 98.5% | [3]; [8] 98% | [3]; at 50.0 µM 98.8% | [4]; [8] 99% | [4]; at 50.0 µM 96.8% | [5]; [8] 98% | [5]; at 50.0 µM 99% | [6]; [8] 99% | [6]; at 50.0 µM 98.2%

NCC1CCNCC1
inactive: [1]; [7] 2% | [1]; [8] -6% | [1]; at 50.0 µM -16.7% | [2]; [7] -2% | [2]; [8] -19% | [2]; at 50.0 µM -9.25% | [3]; [7] 2% | [3]; [8] 3% | [3]; at 50.0 µM -15.2% | [4]; [7] 0% | [4]; [8] -6% | [4]; at 50.0 µM 16% | [5]; [7] -5% | [5]; [8] 1% | [5]; at 50.0 µM 3.9% | [6]; [7] 10% | [6]; [8] 0% | [6]; at 50.0 µM -4%

O=C(O)c1ccccc1NC(c1ccccc1)c1ccc2cccnc2c1O (stereo not given)
active: [1]; [8] 94% | [1]; at 50.0 µM 96.8% | [2]; [8] 91% | [2]; at 50.0 µM 93% | [3]; [8] 87% | [3]; at 50.0 µM 96.8% | [4]; [8] 88% | [4]; at 50.0 µM 93.3% | [5]; [8] 95% | [5]; at 50.0 µM 93.7% | [6]; [8] 96% | [6]; at 50.0 µM 93.5%
inactive: [1]; [7] -15% | [2]; [7] -3% | [3]; [7] 0% | [4]; [7] -39% | [5]; [7] -17% | [6]; [7] -14%

From PubChem BioAssay (NCI)
